hcDAF12 agonist = activates DAF-12 receptor from parasite H. contortus. HEK293 hcDAF-12 lit1-tk-luc reporter, luminescence; 0% DMSO, 100% Δ7-dafachronic acid. activation, % at 6.8 µM. 370,000 tested, 1.4% active. AID 652067;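 active = activation above the mean of all tested compounds plus 3 SD, cut at about 5.5% in these data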;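 also: 100% = response to 3 µM Δ7-dafachronic acid high control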
hgDAF-12 ag = hgDAF-12 agonism, primary luciferase screen | activation, % at 6.8 µM | HEK293 GAL4-hgDAF12 UAS-luciferase reporter, agonist luminescence; normalized to butyrate control | 370,000 tested, 1.8% active;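 active = activation above a cutoff set at the mean of all screened compounds plus 3 SD, cut at about 10% in these data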;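 also: 0% = DMSO wells and 100% = sodium butyrate wells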
ssDAF12 agonist = S. stercoralis DAF-12 activation, primary screen; HEK293 ssDAF-12/GRIP1 lit1-tk-luc reporter, luminescence; % of 3 µM dafachronic acid response; AID 652126; activation, % at 6.8 µM; 370,000 tested, 1% active;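 active = activation above the mean over all tested compounds plus 3 SD, cut at about 0.9% in these data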;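 also: 0% = DMSO-only wells and 100% = 3 µM delta7-dafachronic acid wells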
DAX1 inh-1 = blocks DAX1 repression of SF-1 activated StAR promoter. inhibition, % at 6.8 µM. AID 652010. 370,000 tested, 1.1% active. HEK293T StAR-luciferase reporter, SF-1/DAX-1 repression relief;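 active = inhibition above the mean over all tested compounds plus 3 SD, cut at about 3.6% in these data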;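 also: 0% = DAX-1 cells with DMSO and 100% = cells lacking DAX-1 with DMSO; higher inhibition means more luminescence from relief of DAX-1 repression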
AHR act = activates the human aryl hydrocarbon receptor; P35869; AHR-responsive luciferase reporter cells, luminescence; activation, % at 5 µM; 320,000 tested, 2.5% active; AID 2796; in the data active = activation above about 47%;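 also: 0% = vehicle wells and 100% = reference agonist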
DAX1 inh-2 = inhibits human nuclear receptor DAX1 | 340,000 tested, 0.99% active | AID 504766 | inhibition, % at 6.75 µM | HEK293 Gal4-DAX1 luciferase reporter, luminescence | P51843;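 active = inhibition above the mean over all tested compounds plus 3 SD, cut at about 4.2% in these data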;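 also: 0% = DAX1-transfected cells with DMSO and 100% = empty-vector control cells with DMSO; inhibition shows as a rise in luminescence from relieved DAX1 repression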
Target sequence (P51843 207-470 limits assumed): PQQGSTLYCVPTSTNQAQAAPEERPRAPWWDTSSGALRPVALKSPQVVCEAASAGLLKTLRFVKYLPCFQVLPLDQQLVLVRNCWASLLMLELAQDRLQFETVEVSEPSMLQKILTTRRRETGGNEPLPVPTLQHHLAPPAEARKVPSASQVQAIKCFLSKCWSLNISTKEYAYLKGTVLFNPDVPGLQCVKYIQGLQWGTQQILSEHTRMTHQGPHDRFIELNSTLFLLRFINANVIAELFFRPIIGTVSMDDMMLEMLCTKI
The depositor's hits bear a star. Most compounds without a hit are left out; they make up all but 5.7% or so of the library.

Nc1nc2nc(-c3ccccc3)cc(=O)n2[nH]1 was read as hcDAF12 agonist -2, hgDAF-12 ag 4, ssDAF12 agonist -1, DAX1 inh-1 0, AHR act 2 and DAX1 inh-2 -2.
Screening Cc1cc(C(F)(F)F)c(C#N)c(SCC(=O)Nc2nc3ccccc3s2)n1 returned hcDAF12 agonist -1, hgDAF-12 ag -12, ssDAF12 agonist -2, DAX1 inh-1 -1, AHR act 57* and DAX1 inh-2 2.
For CCOc1ccc(/C=C/c2nc(C#N)c(NCCCOC)o2)cc1 the results were hcDAF12 agonist -3, hgDAF-12 ag -1, ssDAF12 agonist -2, DAX1 inh-1 -1, AHR act 15 and DAX1 inh-2 -2.
`O=C(Nc1nc2c(s1)CCCC2)c1ccc(Br)s1` gave hcDAF12 agonist 6.2*, hgDAF-12 ag 10, ssDAF12 agonist -1, DAX1 inh-1 1, AHR act 8 and DAX1 inh-2 1.
For CCc1nc2c(OCCn3cccc3)cccn2c1N(C)C(=O)c1ccccc1F the results were hcDAF12 agonist -1, hgDAF-12 ag -1, ssDAF12 agonist -1 and DAX1 inh-1 0.
For CCCC(=O)Nc1nc2ccc(NC(=O)c3ccccc3F)cc2s1 the results were hcDAF12 agonist 0, hgDAF-12 ag 0, ssDAF12 agonist -2, DAX1 inh-1 -2, AHR act 62* and DAX1 inh-2 -1.
Screening O=c1c(C=NCc2ccccc2)c(NCc2ccccc2)nc2ccccn12 returned hcDAF12 agonist 0, hgDAF-12 ag -1, ssDAF12 agonist -1, DAX1 inh-1 -1, AHR act 6 and DAX1 inh-2 4.5*.
For Cc1ccc(NC(=O)c2c(C)noc2C)cc1 the results were hcDAF12 agonist 0, hgDAF-12 ag -2, ssDAF12 agonist -1, DAX1 inh-1 0, AHR act -4 and DAX1 inh-2 1.
O=C(c1cc([N+](=O)[O-])[nH]n1)N1CCSCC1 was read as hcDAF12 agonist 0, hgDAF-12 ag 1, ssDAF12 agonist -2, DAX1 inh-1 2, AHR act 1 and DAX1 inh-2 5.4*.
For Clc1cccc(-c2noc3ncnc(Nc4ccc5c(c4)OCO5)c23)c1 the results were hcDAF12 agonist -3, hgDAF-12 ag 4, ssDAF12 agonist -1, DAX1 inh-1 0, AHR act 55* and DAX1 inh-2 0.
`CCn1cc(C(=O)N2CC(C)CC(C)C2)c(=O)c2cc(S(=O)(=O)N(C)C)ccc21` (centres undefined) gave hcDAF12 agonist -2, hgDAF-12 ag -2, ssDAF12 agonist -1, DAX1 inh-1 -1, AHR act 2 and DAX1 inh-2 -1.
COc1ccc(C(CNC(=O)c2oc3ccc(Br)cc3c2C)N2CCCCC2)cc1 (centres undefined) was read as hcDAF12 agonist -1, hgDAF-12 ag 3, ssDAF12 agonist -1, DAX1 inh-1 1, AHR act -1 and DAX1 inh-2 -1.
Cc1cc2n(n1)SC(Nc1cc(Cl)ccc1Cl)N2 (centres undefined) was read as hcDAF12 agonist 0, hgDAF-12 ag 3, ssDAF12 agonist -1, DAX1 inh-1 0, AHR act 63* and DAX1 inh-2 1.
For Cc1ccc(C)c(OCCCCn2ccnc2)c1 the results were hcDAF12 agonist -2, hgDAF-12 ag 0, ssDAF12 agonist -2, DAX1 inh-1 1, AHR act 16 and DAX1 inh-2 -2.
COc1cccc(CNc2ccc(S(N)(=O)=O)cc2)c1OCc1ccccc1F was read as hcDAF12 agonist -5, hgDAF-12 ag -3, ssDAF12 agonist -1, DAX1 inh-1 -1, AHR act 48* and DAX1 inh-2 -1.
For O=C1C(=NO)CCCc2ccccc21 the results were hcDAF12 agonist -2, hgDAF-12 ag 1, ssDAF12 agonist -1, DAX1 inh-1 -1 and DAX1 inh-2 2.
`COc1cccc(COc2ccccc2C2Nc3ccc(Br)cc3C(=O)N2NC(=O)c2ccncc2)c1` (centres undefined) gave hcDAF12 agonist -1, hgDAF-12 ag -2, ssDAF12 agonist -1, DAX1 inh-1 -1, AHR act 52* and DAX1 inh-2 0.
COc1ccccc1C(=O)NC1CCCCN(Cc2cccc(C(F)(F)F)c2)C1=O (centres undefined) was read as hcDAF12 agonist -3, hgDAF-12 ag 19*, ssDAF12 agonist -2 and DAX1 inh-1 -1.
For O=C(Cc1c[nH]c2ccccc12)Nc1nccs1 the results were hcDAF12 agonist 2, hgDAF-12 ag 3, ssDAF12 agonist 0, DAX1 inh-1 0, AHR act 39 and DAX1 inh-2 1.
O=C(O)c1cc(N/N=C/c2ccncc2)ccc1Cl was read as hcDAF12 agonist 0, hgDAF-12 ag 1, ssDAF12 agonist -1, DAX1 inh-1 1, AHR act 10 and DAX1 inh-2 -3.
`CCCc1ccc(S(=O)(=O)N2CCN(C(=O)CN3C(=O)NC(C)(C4CC4)C3=O)CC2)cc1` (centres undefined) gave hcDAF12 agonist 1, hgDAF-12 ag -2, ssDAF12 agonist -1, DAX1 inh-1 1 and DAX1 inh-2 4.3*.
Screening Cc1coc2c1c(C)cc1oc(=O)c(CC(=O)NCCCCCC(=O)O)c(C)c12 returned hcDAF12 agonist -1, hgDAF-12 ag 1, ssDAF12 agonist -1, DAX1 inh-1 1, AHR act 2 and DAX1 inh-2 -1.
Screening Cc1ccc([N+](=O)[O-])c(OCCN2CCNCC2)c1 returned hcDAF12 agonist 1, hgDAF-12 ag 0, ssDAF12 agonist -1, DAX1 inh-1 0, AHR act -1 and DAX1 inh-2 1.
Screening COc1cccc(-c2cc(C(=O)NC3CCCCC3)no2)c1 returned hcDAF12 agonist 2, hgDAF-12 ag 6, ssDAF12 agonist -1, DAX1 inh-1 1, AHR act -1 and DAX1 inh-2 2.
`CC(CCN1CCC(C(O)(c2ccccc2)c2ccccc2)CC1)Oc1cccc(C(F)(F)F)c1` (centres undefined) gave hcDAF12 agonist 6.4*, hgDAF-12 ag 1, ssDAF12 agonist 0 and DAX1 inh-1 0.
S=c1[nH]nc(Cc2ccccc2)n1-c1cccc2ccccc12 was read as hcDAF12 agonist -1, hgDAF-12 ag -2, ssDAF12 agonist -1, DAX1 inh-1 -1, AHR act -1 and DAX1 inh-2 0.
Screening CCOc1ccc(C(C(=O)NC2CCCCC2)N(C(=O)Cc2cccs2)c2ccc(-n3cnnn3)c(OC)c2)cc1 (centres undefined) returned hcDAF12 agonist -1, hgDAF-12 ag 3, ssDAF12 agonist 0, DAX1 inh-1 0, AHR act 2 and DAX1 inh-2 1.
Screening CN1CCN(c2nc(-c3ccccc3O)nc3ccccc23)CC1 returned hcDAF12 agonist 6.5*, hgDAF-12 ag 4, ssDAF12 agonist 0, DAX1 inh-1 0, AHR act 19 and DAX1 inh-2 1.
O=C(NCc1ccccc1Cl)C(=O)c1cn(CC(=O)N2CCOCC2)c2ccccc12 was read as hcDAF12 agonist -1, hgDAF-12 ag 2, ssDAF12 agonist -1, DAX1 inh-1 0, AHR act 0 and DAX1 inh-2 0.
